Bioassay records as filed in PubChem BioAssay.
D2 ag-1: human D2 receptor agonism in beta-arrestin assay | 0.084% of 360,000 active | activation, % (no concentration beside the values) | DiscoveRx PathHunter D2 beta-arrestin, luminescence, 90 min; 100% = 57 uM dopamine signal; in the data active means activation above about 40%
Target sequence (P14416 whole entry, looked up): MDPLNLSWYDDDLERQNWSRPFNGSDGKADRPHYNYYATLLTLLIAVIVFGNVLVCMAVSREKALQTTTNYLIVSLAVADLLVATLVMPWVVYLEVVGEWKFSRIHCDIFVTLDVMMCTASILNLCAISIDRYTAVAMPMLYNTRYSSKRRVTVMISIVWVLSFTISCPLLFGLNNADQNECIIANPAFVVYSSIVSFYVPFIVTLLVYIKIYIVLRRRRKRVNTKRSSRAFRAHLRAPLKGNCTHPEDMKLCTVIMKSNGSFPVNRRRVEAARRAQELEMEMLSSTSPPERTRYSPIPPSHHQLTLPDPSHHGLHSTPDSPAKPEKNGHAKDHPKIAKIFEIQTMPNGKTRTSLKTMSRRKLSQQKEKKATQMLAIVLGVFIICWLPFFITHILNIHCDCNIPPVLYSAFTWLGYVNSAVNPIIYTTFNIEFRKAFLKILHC
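Agonist mode: compounds alone added to overnight-plated D2 PathHunter cells for 90 min at 37 C, with 57 uM final dopamine (EC100) defining full response. Beta-arrestin recruitment detected by chemiluminescent reagent, read after 1 h at ambient temperature.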
D2 antag: antagonists of human D2 dopamine receptor | HEK293 TREx D2 cells, calcium flux, dopamine EC80 | P14416 | 2% of 340,000 active | inhibition, % at 10 µM; in the data active means inhibition above about 30%; inactive means below that, where a call was filed; further: 0% is about no effect
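HEK293 T-REx D2 cells, tet-induced, calcium dye no-wash. Cpd pintool add, 180 s kinetic, then EC80 DA, 180 s kinetic. Ca flux read.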
D2 PAM-1: potentiates the human D2 dopamine receptor allosterically; 0.23% of 360,000 active; DiscoveRx D2 beta-arrestin cells, luminescence, 90 min; 100% = 57 uM dopamine signal; potentiation, % (no concentration beside the values); in the data active means potentiation above about 50%
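PathHunter D2 cells, attached overnight at 37 deg C, received compound in DMSO plus dopamine at EC20 (50 nM final) for 90 min at 37 deg C. Beta-arrestin recruitment was read as luminescence after 1 h with detection reagent at ambient temperature.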
D2 ag-2: agonists of human D2 dopamine receptor; 0.53% of 340,000 active; HEK293 T-REx D2 cells, calcium flux agonist mode; P14416; activation, % at 2 µM;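 active means activation over 3 SD above normal in the single-dose calcium agonist read, cut at about 30% in these data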; further: 0% is about no effect
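Agonism scored from kinetic calcium signal (1 read/sec, 180 s) following compound pin transfer, after a 10 s baseline. Cells: HEK293 Trex line expressing inducible D2 receptor coupled to calcium, dye-loaded after overnight culture at 30 C.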
D2 PAM-2: positively modulates the human D2 dopamine receptor allosterically; P14416; HEK293 T-REx D2, calcium flux, EC20 dopamine potentiation; potentiation, % at 10 µM; 0.34% of 340,000 active; AID 485347;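 active means potentiation over 3 SD above the plate norm, cut at about 30% in these data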; further: 0% is about no effect
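Calcium flux readout, no-wash dye, 1 read/s. Inducible HEK293 Trex D2 line, overnight 30 C. Compound alone 180 s (agonist flags), then EC20 dopamine, another 180 s to score potentiation.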
Active calls of the source: *; x = not tested or not shown. An excerpt weighted towards active compounds, which were near 2.4% of everything screened.

SMILES	D2 ag-1	D2 antag	D2 PAM-1	D2 ag-2	D2 PAM-2
CCc1ccc(CN(C(=O)Nc2cccc(Cl)c2)c2ccccn2)cc1	x	x	x	-2	14
Cc1nn(CCCC(=O)NCCc2ccc(Cl)cc2)c(=O)c2c1sc1ccccc12	x	x	x	0	-4
COc1cc(-c2nc(Cn3nnc(C(=O)Nc4ccc(C)cc4C)c3C)c(C)o2)cc(OC)c1OC	x	x	x	0	1
Cc1ccc(NC(=O)CCCCCN2C(=O)c3ccccc3C2=O)nc1	1	4	-7	-1	6
Cc1ccc(C(=O)Nc2ccc(C(F)(F)F)n(C)c2=O)cc1	-6	7	-2	0	32*
CNC(=S)NC1CC2CCCC(C1)N2Cc1ccco1 (centres undefined)	-1	-8	-21	-1	-11
O=C1C(c2cccc(Br)c2)N(CCc2ccccc2)C(=O)CN1C1CCCCC1 (centres undefined)	x	x	x	0	-6
COc1ccccc1OCCCn1c(=O)oc2ccccc21	-10	34*	-5	0	-11
Cc1ccc(-c2nc(NCc3ccco3)c3ccccc3n2)cc1	-15	-3	-18	0	-5
Cc1cc(NC(=O)c2c(F)cccc2Cl)no1	2	-17	5	-1	31*
CN1CCN(c2ccc(Cl)cc2NC(=O)CC2OC(=O)c3ccccc32)CC1 (centres undefined)	-7	38*	-28	1	-14
CCCCCC(=O)Nc1ccc2oc(-c3cncc(Br)c3)nc2c1	0	-16	-9	1	11
CC1CN(Cc2csc(-c3ccc(Cl)cc3)n2)CC(C)O1 (centres undefined)	-2	37*	-16	-2	-23
CCOC(=O)/C(=C/C=C1\Sc2cc(C)c(C)cc2N1CC)C(C)=O	6	29	-12	84*	31*
CCOC(=O)c1ccccc1NC(=O)N(Cc1ccco1)C1CCN(C(C)=O)CC1	x	x	x	-2	-9
Cc1cccc(NC(=O)c2c(C)nc3ccccn23)c1	-2	40*	-3	0	0
Cc1cc(C)c(OCCCCNCc2ccccc2)c(Cl)c1	-2	49*	-20	-1	-14
O=C(CSc1ccc(-c2ccc(F)cc2)nn1)NCCc1ccccc1	0	5	-7	0	3
Cc1ccccc1-c1nc(CN2CCC(C(=O)NCc3ccc(F)cc3)CC2)c(C)o1	x	x	x	2	-10
Cc1ccc(-n2cccn2)c(CN2CCCC(C(=O)c3sccc3C)C2)c1 (centres undefined)	-4	73*	-13	1	-14
CC(C)N(Cc1ccccc1)C(=O)CCS(=O)(=O)c1cc2c(cc1Cl)NC(=O)CO2	x	x	x	-1	8
Cc1nc(-c2cccc(S(=O)(=O)N3CCOCC3)c2)cs1	-2	35*	-3	0	14
COc1cc(/C=C2/SC(=S)N(Cc3ccccc3)C2=O)cc(Cl)c1O	-2	-12	-6	72*	-21
Cc1ccccc1CN1CCN(S(=O)(=O)c2ccc(F)cc2)CC1	-1	-18	-18	1	-2
O=C(NCc1ccncc1)C(=O)NCC(c1ccco1)N1CCN(c2ccccc2F)CC1 (centres undefined)	7	1	-1	34*	-12
SMILES	D2 ag-1	D2 antag	D2 PAM-1	D2 ag-2	D2 PAM-2
Cc1ccc(SCc2nc(-c3ccc(C(=O)NCc4ccccc4Cl)cc3)oc2C)cc1	x	x	x	2	2
Cc1ccc(Nc2nnc(-c3ccc(C)c(S(=O)(=O)N4CCOCC4)c3)c3ccccc23)c(C)c1	x	x	x	1	-19
Brc1cc2c(cc1C1Nc3ccccc3C3C=CCC31)OCO2 (centres undefined)	0	6	-4	0	-2
CCOC(=O)C1CCCN(c2oc(-c3ccc(F)cc3)nc2C#N)C1 (centres undefined)	-3	35*	6	1	2
O=C(CSc1nnc(-c2ccccn2)n1Cc1ccccc1)Nc1ccc2c(c1)OCO2	-1	15	-22	0	32*
Cc1cccc(NC(=O)CCCCCN2C(=O)c3ccccc3C2=O)n1	0	35*	-3	-1	1
CCN1CCN(S(=O)(=O)c2ccc(Cl)c(C(=O)NC(C)(C)C)c2)CC1	-5	30*	-3	5	-9
